From PubChem BioAssay AID1851 (National Center for Advancing Translational Sciences (NCATS), 2009)
Screen size: about 16,000 compounds; about 5,800 (36%) were called active. Not shown: some 23% with an inconclusive outcome. The list shows a part of the results. A number with no mark means an inactive call. Calls follow the shape of the dose curve; as a rule, active = well fitted curve in the direction sought with a large enough effect; inconclusive = small, poorly fitted or top-dose-only effect, or effect the other way; inactive = no such curve, though single readings can be large or run the other way. Square brackets hold non-standard residues; d marks the D form. Peptide text beside a SMILES is read from it. * marks the point of attachment. ξ: configuration not given here. Cbz = O=C(OCc1ccccc1)*; ξA = CC(N)C(=O)O

The compounds below were run against Cytochrome P450 2C19 (Homo sapiens) (UniProt P33261) (assay: Cytochrome panel assay with activity outcomes). Conditions: recombinant CYP, pro-luciferin dealkylation, luminescence, p450-cyp2c19; series mostly up to 57.1 µM; activity, negative = inhibition: at the top concentration.
% is scaled to controls: 0 for no effect and ±100 for the full control effect.

Chain of Cytochrome P450 2C19 (Homo sapiens) (P33261 whole entry, looked up): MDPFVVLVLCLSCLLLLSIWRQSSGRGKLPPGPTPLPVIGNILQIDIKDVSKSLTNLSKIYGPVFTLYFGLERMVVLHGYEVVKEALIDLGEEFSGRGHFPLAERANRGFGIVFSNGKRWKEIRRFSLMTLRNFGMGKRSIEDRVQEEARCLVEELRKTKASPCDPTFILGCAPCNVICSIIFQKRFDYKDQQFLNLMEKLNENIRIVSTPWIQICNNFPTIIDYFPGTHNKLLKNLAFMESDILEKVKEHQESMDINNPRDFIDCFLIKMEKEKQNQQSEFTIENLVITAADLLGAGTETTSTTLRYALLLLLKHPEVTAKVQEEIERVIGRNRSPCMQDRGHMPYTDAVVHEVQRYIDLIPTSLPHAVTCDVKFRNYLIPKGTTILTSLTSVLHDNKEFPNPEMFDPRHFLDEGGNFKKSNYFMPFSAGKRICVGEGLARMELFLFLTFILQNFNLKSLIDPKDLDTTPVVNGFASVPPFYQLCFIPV

| SMILES | activity, negative = inhibition | AC50 |
| --- | --- | --- |
| COc1ccc(S(=O)(=O)Nc2cccc(Cl)c2)cc1OC | – | 0.631 µM (active) |
| CO[C@H]1COC(=O)[C@H](C)NC(=O)C/C=C\[C@@H](C)[C@@H](NS(=O)(=O)c2ccc(C)cc2)COC(=O)[C@H](OCc2ccccc2)/C=C\[C@@H]1C | 6.49% [at 11.4 µM] | – |
| CCCc1cc2c(n1CCc1ccc(Cl)cc1)C(C)C1CN(C(=O)c3ccccc3)C(C)(C(=O)OC)C21 (centres undefined) | – | 6.31 µM (active) |
| O=C1[C@H]2[C@H]3[C@H](O)[C@H](O)C/C(=N/OC[C@@H](O)COCc4ccco4)[C@@H]3CC[C@@H]2C(=O)N1Cc1ccc2c(c1)OCO2 | -24.6% [at 11.4 µM] | – |
| Cc1nn(C)c(Cl)c1S(=O)(=O)N[C@@H](c1ccccc1)[C@]1(C)C[C@H]1[C@@H](C)C(=O)Nc1ccc2ccccc2c1 | -25.4% | – |
| COC(=O)N1CCC2(CC1)CN(C(=O)Nc1ccc(OC)cc1)C2 | 3.06% | – |
| COC(=O)CNC(=O)C(C)NC(=O)CNC(=O)OCc1ccccc1 (stereo not drawn) (Cbz-Gly-[ξA]-Gly-OMe) | – | 31.6 µM (active) |
| CC(C)[C@H](NC(=O)OCc1ccccc1)C(=O)N[C@H](C=O)Cc1ccccc1 (Cbz-Val-Phe-aldehyde) | -37.5% | – |
| Cc1cc(NC(=O)CN2C(=O)NC(C)(c3ccc(OC(F)F)cc3)C2=O)no1 (centres undefined) | -9.86% | – |
| O=C(Nc1cc(C(=O)Nc2ccc(S(=O)(=O)O)cc2S(=O)(=O)O)cc(C(=O)Nc2ccc(S(=O)(=O)O)cc2S(=O)(=O)O)c1)Nc1cc(C(=O)Nc2ccc(S(=O)(=O)O)cc2S(=O)(=O)O)cc(C(=O)Nc2ccc(S(=O)(=O)O)cc2S(=O)(=O)O)c1 | -25.4% | – |
| C=CCn1c(SCC(=O)N2CC(=O)Nc3ccccc32)nc2scc(-c3ccccc3)c2c1=O | – | 7.94 µM (active) |
| CN1Cc2c(C(=O)OC(C)(C)C)ncn2-c2ccsc2C1=O | – | 1.26 µM (active) |
| Nc1ncnc2c1ncn2[C@H]1O[C@@H](C(=O)OCCO)[C@@H](O)[C@H]1O | 4.2% [at 11.4 µM] | – |
| COc1ccc(N(CC(=O)NN=C2CCCC2)S(=O)(=O)c2ccccc2)cc1 | – | 6.31 µM (active) |
| O=C(c1sc2ccccc2c1Cl)N(Cc1ccccc1)C1CCS(=O)(=O)C1 (centres undefined) | – | 3.16 µM (active) |
| C[C@@H]1C[C@H](C)CN(S(=O)(=O)c2cc(Cl)c(Oc3ccc([N+](=O)[O-])cc3Cl)c(Cl)c2)C1 | -27.5% [at 11.4 µM] | – |
| O=C(c1cnccn1)N1CCC2(CC1)CCN(c1ccccc1)CC2 | -19.7% | – |
| Clc1cccc(Cl)c1CSc1nnc(/C=C/c2ccccc2)o1 | – | 10 µM (active) |
| CCN(CC)CC[n+]1ccc2c(C)c3[nH]c4ccccc4c3c(C)c2c1 | 2.93% [at 11.4 µM] | – |
| COc1ccccc1/C=N/NC(=O)CC(=O)Nc1ccc(Cl)c(Cl)c1 | – | 11.2 µM (active) |
| CCn1c(SCc2ccc(Cl)cc2Cl)nc2nc3c(cc2c1=O)CCCC3 | – | 3.98 µM (active) |

| SMILES | activity, negative = inhibition | AC50 |
| --- | --- | --- |
| CN(C)Cc1ccccc1-c1ccc2ncnc(NCc3ccccc3)c2c1 | -37.6% | – |
| COc1ccc(-c2cc(=O)c3c(O)cc(O)cc3o2)cc1 | – | 1 µM (active) |
| COc1ccccc1CN1CCCC2(CCN(C(=O)c3c(C)noc3C)CC2)C1 | -37.8% | – |
| CC(=O)OC[C@@H]1O[C@@H](O/N=C2/C[C@@H](O)[C@@H](O)[C@@H]3[C@H]4C(=O)N(c5ccc(F)cc5F)C(=O)[C@@H]4CC[C@H]23)[C@H](OC(C)=O)[C@H](OC(C)=O)[C@@H]1OC(C)=O | -9.07% [at 11.4 µM] | – |
| COc1ccc(NC(=O)CCNS(=O)(=O)c2ccc3c(c2)c(=O)n(C)c(=O)n3C)cc1 | 72.2% | – |
| CCCCCCCCCCCCCCCC(=O)NC(C)C | -14.3% | – |
| c1ccc2c(CN3CCN(Cc4c[nH]c5ccccc45)CC3)c[nH]c2c1 | 1.09% [at 11.4 µM] | – |
| COc1ccc(CNc2ncnc3ccc(-c4ccc(C(=O)N(C)C)cc4)cc23)c(OC)c1 | – | 15.8 µM (active) |
| Cc1nc2ncnn2c(C)c1CCC(=O)N1CCN(C(=O)c2ccco2)CC1 | -5.78% | – |
| Cc1ccc(C(=O)c2c[nH]c(C(=O)NCCCN3CCOCC3)c2)cc1 | -7.11% | – |
| Cc1nn(CC(=O)NCCN2CCOCC2)c(C)c1[N+](=O)[O-] | 7.17% | – |
| CC(C)(N=NC(C)(C)C1=NCCN1)C1=NCCN1 | 30.5% [at 11.4 µM] | – |
| c1cn(-c2ccnc(-c3ccc4c(c3)OCO4)n2)cn1 | – | 10 µM (active) |
| N[C@@H](CSCc1ccc(I)cc1)C(=O)O | 12.9% [at 11.4 µM] | – |
| OCCNc1nc(SCc2ccccc2)nc2sc3c(c12)CCC3 | – | 2.82 µM (active) |
| Cc1ccnc(NC(=O)c2cccc(NC(=O)COc3ccccc3)c2)c1 | – | 15.8 µM (active) |
| Cc1ccc(-c2ncccc2OC(=O)C23CC4CC(CC(C4)C2)C3)cc1 | – | 14.1 µM (active) |
| Cc1cccc(Oc2ncc(-c3ccc(Cl)cc3)cn2)c1C | – | 14.1 µM (active) |
| Cn1c(=O)n2n(c1=O)[C@H]1[C@H](O)[C@H]3O[C@@H]3/C(=N/OCc3ccccc3)[C@@H]1CC2 | 50.3% [at 11.4 µM] | – |
| CCN(CC)CC[n+]1ccc2c(C)c3[nH]c4ccc(O)cc4c3c(C)c2c1 | 42.4% [at 11.4 µM] | – |
| CC1(C)OC[C@@H]2O[C@H](n3cnc4c(N)nc(Cl)nc43)[C@@H](OS(C)(=O)=O)[C@@H]2O1 | 8% [at 11.4 µM] | – |

| SMILES | activity, negative = inhibition | AC50 |
| --- | --- | --- |
| Cc1ccc(S(=O)(=O)/N=C(/Nc2c(C)n(C)n(-c3ccccc3)c2=O)c2ccc(Cl)cc2)cc1 | -27.9% | – |
| C=C(C)C(=O)N1CC2(CC(c3cccc(NC(=O)c4ccccc4)c3)=NO2)C[C@@H]1C(N)=O (some centres undefined) | -42% | – |
| Nc1ccccc1N=Nc1c(S(=O)(=O)O)cc2cc(S(=O)(=O)O)cc(O)c2c1O | -13.7% [at 11.4 µM] | – |
| CC(=O)NCCNc1cc(-c2ccccc2CN(C)C)ncn1 | -7.92% | – |
| O=C(N/N=C\c1cccc(O)c1)c1ccncc1 | -1.11% [at 11.4 µM] | – |
| O=c1[nH]c2cc(Br)cnc2nc1/C=C(\O)c1ccc(F)cc1 | -27.4% | – |
| O=C(CSCc1cccc(Cl)c1)N/N=C/c1ccc(OCC(=O)N2CCCCC2)cc1 | – | 3.16 µM (active) |
| CSCC[C@H](C=O)NC(=O)[C@H](CC(C)C)NC(=O)[C@H](CC(C)C)NC(C)=O (Ac-Leu-Leu-[dM]-aldehyde) | -9.34% | – |
| O=C(SCc1cccc2ccccc12)c1ccc(Cl)cc1 | – | 1.58 µM (active) |
| COc1ccc2nc(C)cc(SCC(=O)NNC(=O)COc3ccc(C)cc3)c2c1 | – | 3.16 µM (active) |
| O=S(=O)(NCc1cc(-c2ccccc2)no1)c1ccc(Cl)cc1 | – | 0.708 µM (active) |
| O=C(Oc1ccccc1)N1CCC2(CCCN(c3ccc(-c4ccccc4)cc3)C2)CC1 | 3% | – |
| CSc1nc(N)c2ncn([C@@H]3O[C@@H](COP(=O)(O)OP(=O)(O)O)[C@@H](O)[C@H]3O)c2n1 | -4.53% | – |
| CCOC(=O)c1c(CC(C)C)csc1NC=O | – | 14.1 µM (active) |
| O=P(O)(O)O[C@@H]1O[C@H](CO)[C@@H](O)[C@H](O)[C@@H]1O | 38.5% [at 11.4 µM] | – |
| NCC[C@H](N)C(=O)O | -4.53% [at 11.4 µM] | – |
| CC(=O)Nc1nc(NC(C)=O)c2[nH]c(CO)nc2n1 | 4.22% [at 11.4 µM] | – |
| COc1cccc(Nc2ncc3nc(-c4cccs4)c(=O)n(Cc4cccs4)c3n2)c1 | -1.11% | – |
| O=C(CSc1nccn1-c1ccccc1)c1ccc(Cl)cc1 | – | 0.447 µM (active) |
| Cn1c([N+](=O)[O-])cnc1COC(N)=O | -41.3% [at 25.6 µM] | – |
| COc1c2ccoc2nc2c(OC)c(OC[C@H](O)C(C)(C)O)ccc12 | 8.3% [at 25.6 µM] | – |

| SMILES | activity, negative = inhibition | AC50 |
| --- | --- | --- |
| CC(=O)NC(Cc1ccc(F)cc1)C(=O)O (centres undefined) | – | inactive |
| COC(=O)c1c(NC(C)=O)sc(Cc2ccccc2)c1C | – | 4.47 µM (active) |
| S=c1nc(-c2ccccc2)oc2c1CCCC2 | – | 15.8 µM (active) |
| O=C(c1ccncc1)N1CCC[C@@]2(CCN(c3ccccn3)C2)C1 | – | 6.31 µM (active) |
| COc1ccc(N2CCN(C(=S)Nc3cccc(C)c3)CC2)cc1 | -9.17% | – |
| COc1cccc(-c2nccc(NCc3ccc(OC)cc3OC)n2)c1 | – | 2.51 µM (active) |
| COc1ccccc1C(=O)N1CCN(c2ccccn2)CC1 | – | 7.08 µM (active) |
| O=c1nc(-c2ccccc2)cc(C(F)(F)F)[nH]1 | -28.7% | – |
| COCCn1c(=O)c(-c2ccccc2)nc2cnc(Oc3ccccc3)nc21 | -68.1% | – |
| Oc1ccc(Cc2cc(Cl)cc(Cl)c2O)cc1Cl | – | 1.26 µM (active) |
| CN1CCN(CC(=O)N2c3ccccc3Sc3cc4ccccc4cc32)CC1 | -1.84% [at 11.4 µM] | – |
| Cc1ccccc1C(=O)Oc1ccc(Br)cc1C(=S)N1CCCC1 | – | 2.24 µM (active) |
| COc1ccccc1NC(=S)NC(=O)c1ccc(-c2ccc(Cl)cc2)o1 | – | 8.91 µM (active) |
| Cc1c(C#N)c(=O)oc2ccc3ccccc3c12 | 6.24% | – |
| CCOc1ccccc1/C=C(\C#N)C(N)=O | -18.7% [at 11.4 µM] | – |
| CCOc1ccc(OCc2ccc(C(=O)NCc3cccnc3)o2)cc1 | – | 22.4 µM (active) |
| N#Cc1cccc(C(c2nnnn2C2CCCC2)N2CCCCCC2)c1 (centres undefined) | – | 5.62 µM (active) |
| COC(=O)CCC(NC(=O)OCc1ccccc1)C(=O)NC(CC(C)C)C(=O)OC (centres undefined) (Cbz-Glu(OMe)-Leu-OMe; configuration not given here) | – | 11.2 µM (active) |
| Clc1ccccc1NN(Cc1ccncc1)c1ccccc1Cl | – | 1.26 µM (active) |
| Cc1ccccc1-c1nccc(NCCN2CCOCC2)n1 | – | 10 µM (active) |
| CC(C)OCCCN1CN(S(=O)(=O)c2cccc(Cl)c2)c2nc3ccccc3nc21 | – | 3.16 µM (active) |
